The full list was thinned out, with hits kept by preference.
ER stress death – ER stress cell death inhibition | 0.33% of 48,000 active | relative survival (cellular ATP), % at 15 µg/mL (by protocol) | CSM14.1 thapsigargin ER stress survival, ATP luminescence;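 active = survival measured by cellular ATP above 50% at 15 µg/ml in the first screen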;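 also: cell death triggered by about 15 µM thapsigargin; ATP read 24 h after thapsigargin was added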
Each line names hits and unclear results; the compound was inactive in the other large screens.

COc1ccc(C2CC(=O)C3=C(C2)Nc2ccccc2NC3c2ccc(OCc3ccccc3)c(OC)c2)cc1 (stereo unspecified)	none
O=C(c1cccc(F)c1)N1CCN(Cc2cccc(Oc3ccccc3)c2)CC1	ER stress death 60
Cc1ccc(S(=O)(=O)NNc2ccccc2[N+](=O)[O-])cc1	none
O=C(C(c1ccccc1)c1ccccc1)N1CCN(Cc2ccncc2)CC1	none
O=C(c1cccc(F)c1)N1CCN(Cc2cccc(F)c2)CC1	none
